Bioassay records deposited in PubChem BioAssay by National Center for Advancing Translational Sciences (NCATS).
SMN2 splice enh = qHTS Assay for Enhancers of SMN2 Splice Variant Expression; HEK293 SMN2-luciferase splicing reporter, luminescence, 30-36 h; Potency, µM (series often up to 46.1 µM), most hits filed as activators; 2.8% of 210,000 active; AID 1458, 2008; also: nearly all actives have a fitted effect of over 55% in size
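HEK293 cells carry an SMN2 minigene-luciferase reporter in which exon 7 inclusion puts luciferase in frame. Cells were seeded at 2000 cells/well, attached for 10-12 hours, then exposed to compounds for 30-36 hours at 37C before ONE-Glo luminescence.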
Rab9 prom act = qHTS Assay for Rab9 Promoter Activators; Huh7 Rab9 promoter-luciferase reporter, luminescence, 24 h; Potency, µM (top dose mostly 9.22 µM), hits mostly activators; 2.8% of 320,000 active; AID 485297, 2010; also: nearly all actives have a fitted effect of over 60% in size
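Stable Rab9-luc Huh7, 1500 cells/well, 2 h settle; cmpd in DMSO, 24 h, 37 °C/5% CO2; luciferase reagent 10 min RT; luminescence.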
FLuc modulator = qHTS profiling assay for firefly luciferase inhibitor/activator using purifed enzyme and Km concentrations of substrates (counterscreen for miR-21 project); Luciferin 4-monooxygenase (Photinus pyralis), P08659; purified FLuc, Km substrates, luminescence inhibition; Potency, µM (top dose mostly 57.5 µM), most hits filed as inhibitors; 6.9% of 360,000 active; also: nearly all actives have a fitted effect of over 55% in size
Target sequence (P08659 whole entry, looked up): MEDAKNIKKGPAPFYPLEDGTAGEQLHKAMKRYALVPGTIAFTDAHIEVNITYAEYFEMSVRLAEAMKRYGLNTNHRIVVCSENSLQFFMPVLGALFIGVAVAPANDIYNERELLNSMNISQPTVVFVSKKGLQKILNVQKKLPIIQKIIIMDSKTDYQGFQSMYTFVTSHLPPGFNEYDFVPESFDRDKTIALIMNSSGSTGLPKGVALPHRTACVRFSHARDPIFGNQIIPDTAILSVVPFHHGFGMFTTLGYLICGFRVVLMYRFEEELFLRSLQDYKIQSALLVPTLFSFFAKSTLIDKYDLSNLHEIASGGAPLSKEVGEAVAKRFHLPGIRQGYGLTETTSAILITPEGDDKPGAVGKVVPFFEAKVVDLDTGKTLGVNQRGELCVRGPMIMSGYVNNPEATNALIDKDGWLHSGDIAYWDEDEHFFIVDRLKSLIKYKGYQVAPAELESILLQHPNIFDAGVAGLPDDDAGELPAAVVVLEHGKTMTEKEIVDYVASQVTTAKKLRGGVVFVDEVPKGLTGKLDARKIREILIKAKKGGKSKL
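Purified P. pyralis luciferase (10nM final) with 10uM D-luciferin and 10uM ATP (Km levels) in 50mM Tris acetate pH 7.5, 10mM Mg acetate, 0.01% Tween-20, 0.05% BSA; qHTS 6-point titration, ~60 µM downward; luminescence read.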
NPC1 promoter act = qHTS Assay for NPC1 Promoter Activators. Potency, µM (top dose mostly 9.22 µM), usual class: activators. 2.4% of 320,000 active. Huh7 NPC1 promoter luciferase reporter, 24 h; also: nearly all actives have a fitted effect of over 60% in size
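Compounds in DMSO were transferred onto Huh7 NPC1-luciferase reporter cells pre-incubated 2 h; after 24 h at 37 °C, Amplite reagent was dispensed and luminescence recorded 10 min later.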
ELG1 genotoxic = qHTS screen for small molecules that induce genotoxicity in human embryonic kidney (HEK293T) cells expressing luciferase-tagged ELG1; AID 504466, 2011; HEK293T ELG1-luciferase reporter, luminescence, 16 h; 1.3% of 330,000 active; Potency, µM (series often up to 46 µM), actives largely listed as activators; also: nearly all actives have a fitted effect of over 60% in size
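DMSO vehicle served as control against compound-treated ELG1-luciferase HEK293T cells; exposure lasted 16 hr at 37 °C and 5% CO2, followed by ONE-Glo luminescence detection after 30 min.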
A number is an active result; – = inactive; ? = inconclusive; · = no result shown; [ ] = dose if it differs, or a comment. Shown are actives, neighbours in structure and some others; about 7.4% of the full set was active somewhere. Calls follow the shape of the dose curve; as a rule, active = well fitted curve in the direction sought with a large enough effect; inconclusive = small, poorly fitted or top-dose-only effect, or another doubt; inactive = no such curve, though single readings can be large; an effect the other way counts as inactive or inconclusive.

SMILES	SMN2 splice enh	Rab9 prom act	FLuc modulator	NPC1 promoter act	ELG1 genotoxic
O=C(NCc1cccc(Cl)c1)C1CCCN(c2ncnc3c2nc2n3CCCCC2)C1 (stereo not drawn)	·	–	–	–	–
O=C(Nc1nnc(S(=O)(=O)N2CCCCCC2)s1)c1ccccc1	·	4µM	6.7µM	?	–
COc1cc(C=O)ccc1OCCSc1ccc(C)cc1	–	–	?	–	16.4µM
O=C1/C(=C\c2c(NCCOCCO)nc3ccccn3c2=O)SC(=S)N1Cc1ccco1	·	–	–	–	–
CCCCOc1ccc(CSCCN=C(N)N)cc1	·	–	21µM	–	15µM
CCOC(=O)C1(Cc2cccc(OC)c2)CCCN(C(=O)c2cc(CC(C)C)[nH]n2)C1 (stereo not drawn)	·	3.5µM	21µM	?	?
O=C(Cc1ccccc1)O/N=C1\CCCc2ccccc21	–	–	15µM	–	–
CC(=O)Nc1ccc(Nc2nc(C)nc3c2oc2ccccc23)cc1	·	–	–	–	–
COc1cc(C)ccc1OCc1cc(C(=O)N2CCCCCC2)no1	·	–	?	–	–
N#Cc1ccc(OCC(=O)NCC2COc3ccccc3O2)cc1 (stereo not drawn)	·	–	–	–	–
Cc1nn(CC(=O)N2CCCCCC2)c(=O)c2cc3occc3n12	·	–	–	–	–
Cc1ccc(Cc2nc(-c3ccccn3)no2)cc1	13µM	3.2µM	11µM	1.8µM	?
CCCc1c(C(=O)N/N=C/C(C)=C/c2ccco2)nnn1-c1nonc1N	·	–	–	–	–
CC(=O)Nc1cccc(C(=O)N/N=C/c2cccc(C)n2)c1	·	–	?	–	–
Cc1ccc(C)c(CSc2nnc(-c3ccccn3)n2N)c1	–	–	–	–	–
CC(C)c1cc(-c2nc(-c3ccccc3)no2)n[nH]1	·	·	1.69µM	·	·
CCCCn1c(N)c(N(CCOC)C(=O)c2ccc(Cl)c(S(=O)(=O)N3CCCCC3)c2)c(=O)[nH]c1=O	·	–	–	–	–
Cc1cccc(OCC(=O)Nc2cccc(-c3nc4ccccc4s3)c2)c1	3.16µM	·	6.01µM	·	·
CC(NC(=O)c1ccc2c(c1)N(Cc1cccc(F)c1)C(=O)c1ccccc1S2)c1ccccc1 (stereo not drawn)	·	·	–	·	·
O=C(/C=C/c1ccccc1)N1CCC(Cc2ccccc2)CC1	·	–	15µM	–	–
Cc1ccccc1N=C1Nc2ccccc2CS1	13µM	0.63µM	4.8µM	1.4µM	?
Cc1ccc(-c2nn(Cc3ccccc3)cc2C(=O)NCC2CCCO2)cc1 (stereo not drawn)	·	–	–	–	–
O=C1CC2(CCN(C(=O)COc3ccc(Cl)cc3)CC2)Oc2ccccc21	·	–	–	–	–
CCCCOc1ccc(-c2ncc([N+](=O)[O-])cn2)cc1	·	3.2µM	?	4µM	?
COc1ccc(-c2cn3cccnc3n2)cc1NC(=O)Nc1ccc(Cl)cc1	·	·	6.01µM	·	·
SMILES	SMN2 splice enh	Rab9 prom act	FLuc modulator	NPC1 promoter act	ELG1 genotoxic
CCOC(=O)Cc1csc(NC(=O)COc2ccc(C)cc2)n1	·	–	13µM	–	–
Cc1cc(C)c2c(N)c(C(=O)Nc3ncc(C)s3)sc2n1	–	?	0.095µM	–	?
Cc1cc(C)n(-c2cc(C(C)(C)C)nc3c(-c4ccc(Cl)cc4)cnn23)n1	–	–	?	–	–
CCC(NC(=O)Cc1c(C)c2cc3c(cc2oc1=O)OC(C)(C)CC3)C(=O)O (stereo not drawn)	·	2µM	21.3µM	3.16µM	–
COc1ccc(-c2cc(C(=O)OCC(=O)N3CCOCC3)c3ccccc3n2)cc1	·	·	·	·	–
Cc1ccc(NC(=O)C2CCN(S(C)(=O)=O)CC2)cc1Cl	·	–	–	–	–
CC(=O)Nc1ccccc1C(=O)C(=O)Nc1ccc(Cl)cc1	22µM	2.5µM	–	2.2µM	?
O=C(Cn1c(=O)n2nc(-c3ccccc3)nc2c2ccccc21)Nc1ccccc1C(F)(F)F	–	·	–	·	·
COc1ccc(S(=O)(=O)N2CCCOC2CNC(=O)C(=O)NCCc2ccco2)cc1C (stereo not drawn)	·	–	–	–	–
Cc1ccc(-c2cc(C(=O)N3CCN(c4ccccc4O)CC3)c3ccccc3n2)o1	·	2.2µM	0.76µM	?	–
CC(=O)c1ccc(Nc2nc(-c3cccnc3)cs2)cc1	·	–	?	–	?
Fc1cccc(F)c1/C=N/Nc1ccccn1	?	?	?	–	–
CC1CCN(S(=O)(=O)c2ccc(C(=O)OC(C)C(=O)N(C)C3CCCCC3)cc2)CC1 (stereo not drawn)	·	–	–	–	–
